The source of these data is PubChem BioAssay (NCATS).

Test [1] concerns the target Tumor necrosis factor (Homo sapiens) (UniProt P01375). The test can be described thus: qHTS assay to identify small molecules that stimulate Tumor Necrosis Factor-alpha (TNF-alpha) secretion (AID 651757; active means well fitted curve in the direction sought with a large enough effect in the signal ratio; the % refers to the signal ratio; further: 0% is about no effect). The method, boiled down: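 Using 3000 THP-1 cells per well, compounds and controls were applied for 17 hrs at 37 C. Detection followed with two labeled anti-TNF-alpha antibodies (cryptate donor, XL665 acceptor) for 3 hr at room temperature, measured by TR-FRET.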
Background: Quantitative high-throughput screening tests each substance at several concentrations.

Test [2] concerns the target Peroxisome proliferator-activated receptor alpha (Homo sapiens) (UniProt Q07869). The test is described as follows: qHTS assay for small molecule agonists of the peroxisome proliferator-activated receptor alpha (PPARalpha) signaling pathway (AID 651778). Further: % of control where 0% means no effect. The note with it: PathHunter PPARalpha complementation, chemiluminescence, 6 h; hits give high values. The method, boiled down:
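Enzyme-fragment complementation assay in which ligand-bound PPARalpha translocates and forms an active enzyme that generates chemiluminescence. Cells were plated overnight, exposed to compound for 6 hr at 37 C, and then given detection reagent for 60 min at room temperature.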

Test [3] can be described thus: qHTS assay for small molecule disruptors of the mitochondrial membrane potential - 5 hr assay (AID 651755; calls by dose curve; further: on the % scale 0 is the no-effect control and ±100 the full control effect; nearly all actives have a fitted effect of over 40% in size). The method, boiled down:
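Read-out: ratiometric Mito-MPS fluorescence, green monomer (ex 490/em 535) vs red mitochondrial aggregate (ex 540/em 590). HepG2 cells treated 5 hr at 37C before 30 min dye loading.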

The nature of test [4]: qHTS assay for environmental chemicals that activate the Aryl hydrocarbon Receptor (AhR) signaling pathway (AID 651777). Further: nearly all actives have a fitted effect of over 15% in size. Further: potency means the concentration at half of the fitted maximal effect. On activation: % of control where 0% means no effect. The note with it: 1A2-DRE human hepatoma cells, luciferase, 24 h; activation: hits give high values. The gist of the method:
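Luminescence (One-Glo, 30 min, room temperature) reports AhR-driven luciferase in stably transfected human hepatoma cells bearing DRE and CYP1A2 promoter. Cells (1,200/well) were treated with compound for 24 hr at 37 C in qHTS format.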

Test [5] can be described thus: qHTS assay for small molecule disruptors of the mitochondrial membrane potential - 1 hr assay (AID 651754; calls by dose curve; further: on the % scale 0 is the no-effect control and ±100 the full control effect; nearly all actives have a fitted effect of over 35% in size). The method, boiled down:
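In this qHTS format, a 1 hr compound treatment of HepG2 cells precedes Mito-MPS staining, and membrane potential is judged from aggregate (red) against monomer (green) fluorescence intensity.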

Values joined by “and” are separate entries in the source; they are usually repeats but may differ in a detail not shown here. Equal entries are not always repeated. Values without a mark were called inactive. Inconclusive results are not listed. Active and inactive are the calls of the source. Unless noted, the call rests on the fitted dose curve; in most records, active means well fitted activation curve with a large enough effect; inconclusive means small, poorly fitted or top-dose-only effect; inactive means flat fitted curve, though single readings scatter.

Sequence of Tumor necrosis factor (Homo sapiens) (P01375 whole entry, looked up): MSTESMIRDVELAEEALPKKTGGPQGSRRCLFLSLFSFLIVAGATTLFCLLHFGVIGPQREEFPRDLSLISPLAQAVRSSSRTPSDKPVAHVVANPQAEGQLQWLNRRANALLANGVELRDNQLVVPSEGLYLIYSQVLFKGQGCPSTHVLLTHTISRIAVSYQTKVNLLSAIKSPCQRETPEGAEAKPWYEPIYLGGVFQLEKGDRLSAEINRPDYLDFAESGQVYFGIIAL
Sequence of Peroxisome proliferator-activated receptor alpha (Homo sapiens) (Q07869 whole entry, looked up, the tested form may be a part): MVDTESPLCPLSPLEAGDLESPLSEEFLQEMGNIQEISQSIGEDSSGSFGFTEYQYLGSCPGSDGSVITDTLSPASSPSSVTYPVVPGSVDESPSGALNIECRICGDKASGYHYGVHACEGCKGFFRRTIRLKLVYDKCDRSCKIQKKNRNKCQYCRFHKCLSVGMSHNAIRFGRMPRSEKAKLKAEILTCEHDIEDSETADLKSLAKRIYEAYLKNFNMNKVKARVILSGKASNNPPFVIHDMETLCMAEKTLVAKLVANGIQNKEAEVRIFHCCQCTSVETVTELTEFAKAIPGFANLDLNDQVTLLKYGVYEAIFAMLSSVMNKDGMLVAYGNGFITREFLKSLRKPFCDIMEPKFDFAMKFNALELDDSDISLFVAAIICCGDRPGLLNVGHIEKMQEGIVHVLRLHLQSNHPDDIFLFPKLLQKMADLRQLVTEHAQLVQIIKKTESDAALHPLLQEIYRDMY

In the case of `O=C(O)/C=C\C(=O)O`, the molecule was called inactive in test [1]. Besides, in test [2], the max response is -3.33%.
In the case of `O=C(OCc1ccccc1)c1ccccc1`, the max response in test [2] is -1.34%.
Turning to `CN(C)CCC(c1ccc(Cl)cc1)c1ccccn1` (stereo not drawn), the Potency result in test [3] was “inactive”. In test [1], the molecule was called inactive. In test [4], the activation is -0.109%. In addition, in test [2], the max response is -7.82%.
For the molecule `CCCCCCCCCCCCCCCCCC(=O)O`, the Potency result in test [5] and in test [3] was “inactive” throughout. In test [1], the result was inactive. Also, the activation in test [4] was 0.0234% and 0.947% and 1.53%. Besides, the max response in test [2] was 3.29% and 5.21% and -0.146%.
Regarding `O=C(O)c1ccccc1Nc1cccc(C(F)(F)F)c1`, the activation in test [4] is 0.429%.
Regarding `O=C(Nc1ccccc1)c1cc([N+](=O)[O-])ccc1Cl`, the Potency in test [4] was 14.1 µM (active). The max response in test [2] was 0.605%.
As for `CC(C)NCC(O)COc1cccc2ccccc12` (stereo not drawn), the Potency result in test [5] and in test [3] was “inactive” throughout. Also, in test [1], the molecule was classed as inactive. Also, the activation in test [4] is 1.27% and 9.4%. The max response in test [2] was -1.25% and -0.701%.
In the case of `c1cnc2c(c1)ccc1cccnc12`, the Potency entry in test [5] is “inactive”. For the same molecule, the activation in test [4] is 2.54%. The max response in test [2] was -3.72%.
